For 58 molecules, inhibition results are on record in PubChem BioAssay AID1852 (Sanford-Burnham Center for Chemical Genomics, 2009).

About 1,100 (44%) of roughly 2,500 compounds were called active.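 How the source made its calls: active means inhibition above 50% at 4 µM in the single-point screen; inactive means inhibition of 50% or less.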 So high a share suggests a set chosen from earlier hits. Some of the results follow.

This experiment in a line: TNF-a-driven NF-kB reporter inhibitors, primary screen, selectivity assay for NOD1/NOD2 signaling inhibitor project, cell-based, HEK293T NF-kB-Luc, luminescence (AID 1852). Particulars: TNF-a induced, 14 h, at 4 µM, active compounds read high.
A word on the inhibition: it is the change of the read-out against control, counted positive when it falls. With `COc1cc(-c2n[nH]c(=S)n2-c2ccc(C)cc2)cc(OC)c1OC`, the inhibition was 2.4% (inactive).

Take `Cc1csc2ncnc(N3CCN(C(=S)Nc4ccc(C(F)(F)F)cc4)CC3)c12`: the inhibition is 66.1% (active).

For `C/C(=N\NC(=O)C(c1ccccc1)c1ccccc1)c1ccccn1`, the inhibition was 103% (active).

In the case of `CCc1ccn2cc(-c3ccc4c(c3)OCO4)nc2c1`, the inhibition is 23% (inactive).

As to `CCOc1ccc2nc(SCc3ccc(CC(=O)O)cc3)c(C#N)cc2c1`, the inhibition was 64.6% (active).

For the molecule `CCOC(=O)/C=C/C(=O)Nc1cccc([N+](=O)[O-])c1`, the inhibition is 72.3% (active).

Regarding `Cc1ccc(N(C(=O)CCl)C(C(=O)NC2CCCCC2)c2cccnc2)cc1C` (stereo not drawn), the inhibition is 79.9% (active).

On to `CCN(CC)S(=O)(=O)c1cc(OC)ccc1N=Nc1ccc(O)c2ncccc12`, for which the inhibition was -1.5% (inactive).

Regarding `NC(=S)Nc1cccc2cn[nH]c12`, the inhibition was 75.7% (active).

Regarding `c1csc(C2=Nn3c(nnc3-c3ccncc3)SC2)c1`, the inhibition is 90.9% (active).

`O=C1/C(=C/c2ccncc2)CCC/C1=C\c1ccncc1`: the inhibition is 89.9% (active).

For `COc1cc(/C=C2/C(=O)NN(c3ccc(Cl)cc3)C2=O)cc(Br)c1O`, the inhibition is -1.7% (inactive).

As for `O=C1C(=O)c2ccc(-c3ccccc3)cc2-c2ccccc21`, the inhibition was 102% (active).

For `Cc1cc(C)n(Cc2ccc(NC(=O)c3ccc(COc4ccccc4Br)cc3)cc2)n1`, the inhibition is 46.2% (inactive).

As for `CNC1=C(N(C(C)=O)c2ccc(Br)cc2)C(=O)c2ccccc2C1=O`, the inhibition is 98.3% (active).

Consider `Cc1csc2ncnc(N3CCN(C(=S)Nc4ccc(F)cc4F)CC3)c12`, for which the inhibition is 66.9% (active).

For `Cn1ncc([N+](=O)[O-])c1C(=O)Nc1ccc(-c2ccccc2)cc1`, the inhibition is -39.7% (inactive).

On to `O=C(Nc1cccc(C(=O)O)c1)Nc1ccccc1Cl`, for which the inhibition was -17.8% (inactive).

As for `O=C(NCCCSc1ccccc1)c1cc(Br)ccc1O`, the inhibition was 69.9% (active).

`Cc1cc([N+](=O)[O-])ccc1-c1ccc(/C=N/NC(=O)c2ccc(Br)o2)o1`: the inhibition was -0.2% (inactive).

`COc1cccc(Nc2nc3ccccc3nc2NS(=O)(=O)c2cccs2)c1`: the inhibition was 7.5% (inactive).

With `Cc1ccccc1-c1nc(CS(=O)(=O)CC(=O)NCCc2ccccc2)c(C)o1`, the inhibition is 10% (inactive).

For `COc1cccc(/C=N/NC(=O)CNC(=O)C(c2ccccc2)c2ccccc2)c1O`, the inhibition is 92.3% (active).

With `N#C/C(=N\Nc1cccc(C(F)(F)F)c1)C(=O)c1csc(-c2cccnc2)n1`, the inhibition was 80.5% (active).

As for `CC(Oc1ccc(Br)cc1)c1nc2c3ccccc3nc(=S)n2[nH]1` (stereo not drawn), the inhibition was 101% (active).

`COCCC1CCCCN1C(=O)c1cc(COc2ccc(-n3cncn3)cc2)on1` (stereo not drawn): the inhibition is 15.4% (inactive).

Consider `N#Cc1cccc(NC(=O)Cn2cnc(S(=O)(=O)N3CCc4ccccc43)c2)c1`, for which the inhibition was 8.2% (inactive).

In the case of `O=C(N/N=C/c1c(O)ccc2ccccc12)c1ccc(Br)o1`, the inhibition was 34.2% (inactive).

Consider `CCCS(=O)(=O)c1cnc(C2COc3ccccc3O2)nc1N` (stereo not drawn), for which the inhibition is 48.4% (inactive).

Take `O=[N+]([O-])c1ccc(N2CCN(c3ccccc3)CC2)nc1`: the inhibition is -49.6% (inactive).

Regarding `CCC(=O)Nc1ccc(C(=O)Cn2ncc(Cl)c(Cl)c2=O)cc1`, the inhibition was 56.5% (active).

For `Cc1cc(NC(=O)c2cccs2)n(-c2nc3ccccc3[nH]2)n1`, the inhibition is 35.4% (inactive).

Turning to `O=C(N/N=C\c1c(O)ccc2ccccc12)c1ccc(O)cc1`, the inhibition was 69.4% (active).

For the molecule `COC(=O)c1cccc2c1-c1ccccc1/C2=N/O`, the inhibition was 67.3% (active).

As for `O=C(CCl)N=c1sccn1Cc1cccc2ccccc12`, the inhibition is 44.1% (inactive).

With `Cn1ncc2c(N3CCN(c4ccc(Cl)c(Cl)c4)CC3)ncnc21`, the inhibition was 104% (active).

Take `Cn1c2ccccc2c(=O)c2c(=O)n(C3CCCCC3)c(-c3ccco3)nc21`: the inhibition was 78.9% (active).

Take `Cc1ccc(-c2nn(-c3ccccc3)cc2/C=N/NC(=O)c2ccc(Br)o2)cc1`: the inhibition was 95.5% (active).

As to `N#CC1=C(N)C(C#N)(C#N)C(c2cccnc2)C2CC(c3ccccc3)CC=C12` (stereo not drawn), the inhibition was 83.6% (active).

Turning to `COc1ccc2cc3c(N)nn(C(=O)c4ccc(F)cc4)c3nc2c1`, the inhibition was 60.6% (active).

Turning to `O=c1c2cc([N+](=O)[O-])ccc2nc(CN2CCN(c3ccccn3)CC2)n1-c1ccccc1F`, the inhibition is 2.4% (inactive).

For `c1ccc2c(c1)ncn2-c1ccc(-c2ccnc(-c3ccncc3)n2)cc1`, the inhibition is 59.7% (active).

Consider `CCn1c(NC(=O)/C=C/c2ccc(F)cc2)nc2ccccc21`, for which the inhibition was 0% (inactive).

Turning to `O=C(CNc1cccc2ccccc12)N/N=C/c1ccc([N+](=O)[O-])o1`, the inhibition is 34% (inactive).

Regarding `COc1cccc(NC(=O)CCC2CCN(C(=O)c3cncs3)CC2)c1`, the inhibition is 4.6% (inactive).

As for `Cc1cc(=O)n(C)c(=O)n1CCCCOc1ccc([N+](=O)[O-])cc1`, the inhibition is 24.7% (inactive).

Consider `CC(/C=C1\SC(=O)N(CCCC(=O)O)C1=O)=C\c1ccccc1`, for which the inhibition was 79.5% (active).

As for `Fc1ccc(CSc2nnc(-c3ccncc3)o2)cc1`, the inhibition is 70.1% (active).

As to `N=C1S/C(=C\c2ccco2)C(=O)N1c1nccs1`, the inhibition was 105% (active).

For the molecule `Cc1ccc(NC(=O)c2ccccc2NS(=O)(=O)c2ccc(F)cc2)cc1S(=O)(=O)N1CCCCC1`, the inhibition was 81.2% (active).

As for `Cc1ccc(NS(=O)(=O)c2cc(NC(=O)c3ccc4c(c3)NC(=O)CS4)ccc2C)c(C)c1`, the inhibition was 3.2% (inactive).

As to `N#C/C(=C(/O)COc1ccc(Cl)cc1)c1nc2ccccc2s1`, the inhibition is 73.1% (active).

With `C=CCn1c(O)c(N=NC(=S)Nc2cccc(C)c2)c2ccccc21`, the inhibition was 8.8% (inactive).

Turning to `CC(=O)n1cc(N(C(=O)CCl)c2ccccc2)c2ccccc21`, the inhibition was 95.3% (active).

In the case of `COc1ccc(-c2n(CC(=O)OC3CC(C)CCC3C(C)C)c3ccccc3[n+]2C)cc1` (stereo not drawn), the inhibition is 74.8% (active).

As for `COc1ccccc1CNC(=O)C1CCN(C(=O)[C@@H]2Cc3ccccc3CN2)CC1`, the inhibition was 14.5% (inactive).

With `CCCCCOc1ccc(/C=C/c2c([N+](=O)[O-])c(=O)n(C)c(=O)n2C)cc1`, the inhibition is 21.4% (inactive).

Consider `O=C(Oc1c(-c2ccccc2)c(=O)n2c3c(cccc13)CC2)c1ccccc1`, for which the inhibition was 75.1% (active).
